Assay results: the supplement of paper PMC10849652
Targets with a hit are over-represented here; the source holds about 8,800 in all. About 0.5% of all pairs of compound and target were hits. Values without a mark were called inactive.

Assays:
Assay in all cases: log2 fold change, soluble protein after heating vs DMSO (PISA); higher = thermal stabilisation; K562 lysate, 10 uM; active = over 0.2 and 3.5 SD of the protein, either way, in both replicates (recomputed)
alvocidib = compound: CN1CC[C@H](c2c(O)cc(O)c3c(=O)cc(-c4ccccc4Cl)oc23)[C@H](O)C1 [alvocidib]
Method in brief: (§1)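 A 30 min treatment with 10 μM compound was applied to crude K562 extract at 1 mg/mL protein in PBS pH 7.4 with 1 mM MgCl2. Heating for 3 min spanned 48°C-58°C, after which aliquots were pooled, adjusted to 0.5% NP-40 at 4°C and spun at 21,000xg for 90 min. TMTpro 16plex LC-MS/MS of the supernatant, with channel sums equalised, gave values recorded as log-two fold change in thermal stability against solvent controls, from duplicates.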

Tubastatin A = compound: CN1CCc2c(c3ccccc3n2Cc2ccc(C(=O)NO)cc2)C1 [Tubastatin A]
Method in brief: as §1

[1] = compound: CNC(=O)C1=CC=CC=C1NC2=NC(=NC=C2Cl)NC3=C(C=C(C=C3)N4CCOCC4)OC
Method in brief: as §1

defactinib = compound: CNC(=O)c1ccc(Nc2ncc(C(F)(F)F)c(NCc3nccnc3N(C)S(C)(=O)=O)n2)cc1 [defactinib]
Method in brief: as §1

[2] = compound: CNc1nc(-c2ccc3c(N)n[nH]c3c2)cc(N2C[C@@H](C(=O)NC3CCCCC3)CC[C@H]2C)n1
Method in brief: as §1

encorafenib = compound: COC(=O)N[C@@H](C)CNc1nccc(-c2cn(C(C)C)nc2-c2cc(Cl)cc(NS(C)(=O)=O)c2F)n1 [encorafenib]
Method in brief: as §1

[3] = compound: COC(=O)[C@H](CCSC)NC(=O)C1=C(C=C(C=C1)NC[C@H](CS)N)C2=CC=CC=C2
Method in brief: as §1

alisertib = compound: COc1cc(Nc2ncc3c(n2)-c2ccc(Cl)cc2C(c2c(F)cccc2OC)=NC3)ccc1C(=O)O [alisertib]
Method in brief: as §1

[4] = compound: COc1cc2nc(-c3cc(F)ccc3O)nc(N[C@@H]3CNC[C@H]3C(C)(C)O)c2cc1OC
Method in brief: as §1

gefitinib = compound: COc1cc2ncnc(Nc3ccc(F)c(Cl)c3)c2cc1OCCCN1CCOCC1 [gefitinib]
Method in brief: as §1

lapatinib = compound: CS(=O)(=O)CCNCc1ccc(-c2ccc3ncnc(Nc4ccc(OCc5cccc(F)c5)c(Cl)c4)c3c2)o1 [lapatinib]
Method in brief: as §1

pictilisib = compound: CS(=O)(=O)N1CCN(Cc2cc3nc(-c4cccc5[nH]ncc45)nc(N4CCOCC4)c3s2)CC1 [pictilisib]
Method in brief: as §1

crizotinib = compound: C[C@@H](Oc1cc(-c2cnn(C3CCNCC3)c2)cnc1N)c1c(Cl)ccc(F)c1Cl [crizotinib]
Method in brief: as §1

[5] = compound: C[C@H](C1=CC=C(C=C1)C(=O)NC2=C3C=CNC3=NC=C2)N
Method in brief: as §1

duvelisib = compound: C[C@H](Nc1ncnc2nc[nH]c12)c1cc2cccc(Cl)c2c(=O)n1-c1ccccc1 [duvelisib]
Method in brief: as §1

gandotinib = compound: Cc1cc(Nc2cc(CN3CCOCC3)c3nc(C)c(Cc4ccc(Cl)cc4F)n3n2)n[nH]1 [gandotinib]
Method in brief: as §1

tozasertib = compound: Cc1cc(Nc2cc(N3CCN(C)CC3)nc(Sc3ccc(NC(=O)C4CC4)cc3)n2)n[nH]1 [tozasertib]
Method in brief: as §1

doramapimod = compound: Cc1ccc(-n2nc(C(C)(C)C)cc2NC(=O)Nc2ccc(OCCN3CCOCC3)c3ccccc23)cc1 [doramapimod]
Method in brief: as §1

bafetinib = compound: Cc1ccc(NC(=O)c2ccc(CN3CC[C@H](N(C)C)C3)c(C(F)(F)F)c2)cc1Nc1nccc(-c2cncnc2)n1 [bafetinib]
Method in brief: as §1

[6] = compound: Cc1cccc(CC(=O)N2CCc3c2ccc(-c2cn(C)c4ncnc(N)c24)c3F)n1
Method in brief: as §1

UniProt Q9BQ69, sequence (Q9BQ69 whole entry, looked up): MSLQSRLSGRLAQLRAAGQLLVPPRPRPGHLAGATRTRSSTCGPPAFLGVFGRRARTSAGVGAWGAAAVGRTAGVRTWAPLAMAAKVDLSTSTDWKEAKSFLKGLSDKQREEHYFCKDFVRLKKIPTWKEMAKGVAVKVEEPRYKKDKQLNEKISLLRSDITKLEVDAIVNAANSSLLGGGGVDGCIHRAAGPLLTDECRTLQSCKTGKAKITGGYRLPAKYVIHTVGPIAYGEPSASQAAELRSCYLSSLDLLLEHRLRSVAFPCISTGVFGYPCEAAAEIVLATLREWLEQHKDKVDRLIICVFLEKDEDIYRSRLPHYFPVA
UniProt Q15031, sequence (Q15031 whole entry, looked up): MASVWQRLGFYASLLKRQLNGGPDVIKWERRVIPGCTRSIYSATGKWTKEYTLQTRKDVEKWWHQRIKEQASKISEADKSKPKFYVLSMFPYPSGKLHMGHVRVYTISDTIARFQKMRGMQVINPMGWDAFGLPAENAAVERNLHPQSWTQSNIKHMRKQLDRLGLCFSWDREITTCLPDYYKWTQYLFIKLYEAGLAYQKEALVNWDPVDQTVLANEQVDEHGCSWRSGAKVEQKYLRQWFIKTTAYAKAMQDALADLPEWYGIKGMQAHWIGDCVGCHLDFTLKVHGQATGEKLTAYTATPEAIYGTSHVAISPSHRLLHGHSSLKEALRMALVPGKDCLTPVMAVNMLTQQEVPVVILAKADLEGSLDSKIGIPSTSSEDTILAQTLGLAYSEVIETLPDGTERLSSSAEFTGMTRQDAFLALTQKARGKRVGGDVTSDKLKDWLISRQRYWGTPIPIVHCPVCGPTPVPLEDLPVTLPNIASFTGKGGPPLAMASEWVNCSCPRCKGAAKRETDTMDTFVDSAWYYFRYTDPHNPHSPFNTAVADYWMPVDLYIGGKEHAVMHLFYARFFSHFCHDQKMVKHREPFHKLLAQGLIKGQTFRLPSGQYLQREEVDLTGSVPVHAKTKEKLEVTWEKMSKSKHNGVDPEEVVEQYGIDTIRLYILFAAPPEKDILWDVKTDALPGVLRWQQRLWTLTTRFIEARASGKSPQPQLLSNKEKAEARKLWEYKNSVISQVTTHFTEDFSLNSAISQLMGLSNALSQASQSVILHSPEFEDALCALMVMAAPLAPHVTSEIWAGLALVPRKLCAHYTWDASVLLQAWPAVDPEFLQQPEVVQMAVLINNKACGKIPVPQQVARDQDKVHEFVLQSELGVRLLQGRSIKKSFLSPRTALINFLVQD
UniProt Q9BTE3, sequence (Q9BTE3 whole entry, looked up): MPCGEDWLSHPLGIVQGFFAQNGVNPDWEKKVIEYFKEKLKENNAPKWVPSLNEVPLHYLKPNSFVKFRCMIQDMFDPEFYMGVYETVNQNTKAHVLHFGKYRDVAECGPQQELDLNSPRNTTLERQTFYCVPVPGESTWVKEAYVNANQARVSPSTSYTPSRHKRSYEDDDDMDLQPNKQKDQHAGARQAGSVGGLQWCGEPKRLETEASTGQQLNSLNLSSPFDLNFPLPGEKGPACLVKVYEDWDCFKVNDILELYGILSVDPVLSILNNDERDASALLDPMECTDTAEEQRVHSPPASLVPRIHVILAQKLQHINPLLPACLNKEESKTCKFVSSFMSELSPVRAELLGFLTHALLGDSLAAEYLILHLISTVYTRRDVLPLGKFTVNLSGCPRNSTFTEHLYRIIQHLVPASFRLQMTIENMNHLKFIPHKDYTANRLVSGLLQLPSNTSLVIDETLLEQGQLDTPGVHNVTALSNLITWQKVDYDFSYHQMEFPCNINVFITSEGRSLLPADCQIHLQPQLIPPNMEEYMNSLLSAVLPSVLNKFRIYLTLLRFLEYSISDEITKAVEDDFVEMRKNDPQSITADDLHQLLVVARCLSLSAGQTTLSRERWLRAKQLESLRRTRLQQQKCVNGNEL
UniProt O14733, sequence (O14733 whole entry, looked up): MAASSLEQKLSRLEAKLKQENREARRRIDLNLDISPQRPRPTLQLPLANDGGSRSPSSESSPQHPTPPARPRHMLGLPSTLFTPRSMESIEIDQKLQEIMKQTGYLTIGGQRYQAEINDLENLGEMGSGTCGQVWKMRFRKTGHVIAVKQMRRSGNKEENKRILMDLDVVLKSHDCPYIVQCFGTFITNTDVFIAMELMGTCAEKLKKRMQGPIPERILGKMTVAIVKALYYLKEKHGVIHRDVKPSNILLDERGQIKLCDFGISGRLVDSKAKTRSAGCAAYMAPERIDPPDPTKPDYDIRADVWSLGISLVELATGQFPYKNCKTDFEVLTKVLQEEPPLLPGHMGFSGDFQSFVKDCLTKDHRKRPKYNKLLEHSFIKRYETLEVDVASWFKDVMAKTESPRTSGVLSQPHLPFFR
UniProt Q07866, sequence (Q07866 whole entry, looked up): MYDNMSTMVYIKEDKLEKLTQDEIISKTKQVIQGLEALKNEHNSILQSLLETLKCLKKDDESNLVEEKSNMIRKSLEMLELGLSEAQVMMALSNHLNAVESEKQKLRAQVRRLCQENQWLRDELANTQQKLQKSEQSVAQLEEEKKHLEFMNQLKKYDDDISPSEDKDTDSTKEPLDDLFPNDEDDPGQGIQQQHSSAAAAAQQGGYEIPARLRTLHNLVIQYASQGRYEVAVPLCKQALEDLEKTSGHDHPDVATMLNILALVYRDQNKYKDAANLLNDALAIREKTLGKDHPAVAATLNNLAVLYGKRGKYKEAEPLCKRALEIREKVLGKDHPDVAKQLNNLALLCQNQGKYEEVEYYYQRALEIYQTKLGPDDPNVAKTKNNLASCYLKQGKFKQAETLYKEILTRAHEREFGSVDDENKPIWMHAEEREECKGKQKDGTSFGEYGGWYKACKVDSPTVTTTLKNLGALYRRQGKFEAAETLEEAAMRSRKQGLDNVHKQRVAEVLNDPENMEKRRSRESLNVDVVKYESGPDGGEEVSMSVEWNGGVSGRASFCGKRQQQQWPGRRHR
UniProt P11279, sequence (P11279 whole entry, looked up): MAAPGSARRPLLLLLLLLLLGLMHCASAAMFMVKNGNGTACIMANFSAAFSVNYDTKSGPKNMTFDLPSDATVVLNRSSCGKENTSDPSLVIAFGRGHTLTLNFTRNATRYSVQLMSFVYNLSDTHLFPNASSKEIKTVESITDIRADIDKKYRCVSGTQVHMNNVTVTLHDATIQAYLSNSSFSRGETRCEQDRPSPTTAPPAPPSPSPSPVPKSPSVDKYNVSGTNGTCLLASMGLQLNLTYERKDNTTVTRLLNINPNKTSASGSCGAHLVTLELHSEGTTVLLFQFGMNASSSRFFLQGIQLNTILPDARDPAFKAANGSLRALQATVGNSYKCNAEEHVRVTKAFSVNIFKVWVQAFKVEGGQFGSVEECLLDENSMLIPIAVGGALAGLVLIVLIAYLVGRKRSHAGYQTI
UniProt Q9NVC6, sequence (Q9NVC6 whole entry, looked up): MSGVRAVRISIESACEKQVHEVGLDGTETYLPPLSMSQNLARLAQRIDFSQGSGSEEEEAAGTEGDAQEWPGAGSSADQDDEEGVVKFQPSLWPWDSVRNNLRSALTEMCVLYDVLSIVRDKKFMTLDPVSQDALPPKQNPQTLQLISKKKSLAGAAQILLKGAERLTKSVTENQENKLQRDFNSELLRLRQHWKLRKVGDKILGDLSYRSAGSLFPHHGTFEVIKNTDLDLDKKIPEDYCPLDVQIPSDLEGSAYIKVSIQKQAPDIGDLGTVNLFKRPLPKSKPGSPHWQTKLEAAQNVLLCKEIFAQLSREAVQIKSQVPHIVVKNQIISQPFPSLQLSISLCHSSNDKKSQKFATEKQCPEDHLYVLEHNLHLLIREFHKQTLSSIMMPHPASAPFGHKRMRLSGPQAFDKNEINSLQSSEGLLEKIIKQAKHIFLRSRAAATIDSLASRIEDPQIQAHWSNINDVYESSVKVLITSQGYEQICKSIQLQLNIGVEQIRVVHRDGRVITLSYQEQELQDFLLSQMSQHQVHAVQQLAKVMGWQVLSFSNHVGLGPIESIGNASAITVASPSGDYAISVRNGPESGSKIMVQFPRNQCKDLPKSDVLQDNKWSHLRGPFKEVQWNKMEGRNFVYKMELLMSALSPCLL
UniProt Q14149, sequence (Q14149 whole entry, looked up): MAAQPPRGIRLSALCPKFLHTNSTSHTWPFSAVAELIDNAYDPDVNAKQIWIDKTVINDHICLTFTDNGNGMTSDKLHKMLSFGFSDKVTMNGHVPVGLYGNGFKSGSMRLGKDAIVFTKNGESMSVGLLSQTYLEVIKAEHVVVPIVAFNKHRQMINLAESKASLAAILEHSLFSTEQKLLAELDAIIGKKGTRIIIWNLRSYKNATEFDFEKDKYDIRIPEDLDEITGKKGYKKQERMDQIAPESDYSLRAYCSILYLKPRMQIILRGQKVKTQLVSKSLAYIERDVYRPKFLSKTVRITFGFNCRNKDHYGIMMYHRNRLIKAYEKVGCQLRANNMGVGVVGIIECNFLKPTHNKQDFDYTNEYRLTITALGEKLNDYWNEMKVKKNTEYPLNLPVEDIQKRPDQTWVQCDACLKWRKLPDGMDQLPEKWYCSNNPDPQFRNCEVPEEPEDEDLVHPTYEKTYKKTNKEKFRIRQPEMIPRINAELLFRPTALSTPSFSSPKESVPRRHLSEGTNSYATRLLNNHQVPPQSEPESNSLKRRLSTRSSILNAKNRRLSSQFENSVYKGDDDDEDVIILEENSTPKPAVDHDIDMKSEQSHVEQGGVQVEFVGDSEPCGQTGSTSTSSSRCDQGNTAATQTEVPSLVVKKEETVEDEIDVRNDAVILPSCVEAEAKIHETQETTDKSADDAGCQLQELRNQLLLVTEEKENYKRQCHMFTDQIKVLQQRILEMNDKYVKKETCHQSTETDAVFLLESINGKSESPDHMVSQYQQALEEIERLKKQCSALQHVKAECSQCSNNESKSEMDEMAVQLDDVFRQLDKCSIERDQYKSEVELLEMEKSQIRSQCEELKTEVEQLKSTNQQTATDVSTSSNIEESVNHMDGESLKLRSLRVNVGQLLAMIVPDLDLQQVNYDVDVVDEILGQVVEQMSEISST

Row | Target | log2 fold change (alvocidib) | log2 fold change (Tubastatin A) | log2 fold change [1] | log2 fold change (defactinib) | log2 fold change [2] | log2 fold change (encorafenib) | log2 fold change [3] | log2 fold change (alisertib) | log2 fold change [4] | log2 fold change (gefitinib) | log2 fold change (lapatinib) | log2 fold change (pictilisib) | log2 fold change (crizotinib) | log2 fold change [5] | log2 fold change (duvelisib) | log2 fold change (gandotinib) | log2 fold change (tozasertib) | log2 fold change (doramapimod) | log2 fold change (bafetinib) | log2 fold change [6]
1 | LIMK2 isoform 3 (UniProt P53671) | -0.002 | 0.02 | 0.068 | -0.026 | 0.102 | 0.204 | -0.189 | 0.031 | 0.033 | -0.141 | 0.029 | 0.112 | -0.138 | 0.626 (active) | -0.035 | -0.144 | 0.01 | 0.109 | -0.108 | -0.037
2 | MIPEP (UniProt Q99797) | 0.027 | 0.011 | -0.03 | 0.025 | -0.067 | -0.012 | 0.154 | -0.038 | -0.009 | -0.007 | -0.013 | -0.031 | 0.041 | -0.004 | -0.022 | -0.049 | 0.072 | -0.059 | 0.016 | 0.04
3 | MCMBP (UniProt Q9BTE3) | 0.035 | -0.078 | 0.029 | 0.041 | -0.003 | -0.001 | 0.074 | 0.005 | 0 | 0.011 | 0.008 | -0.027 | -0.032 | 0.048 | 0.002 | -0.083 | -0.007 | -0.001 | -0.007 | -0.048
4 | MAP2K7 isoform 4 (UniProt O14733) | 0.023 | -0.15 | 0.023 | -0.035 | 0.036 | -0.059 | 0.177 | 0.006 | -0.009 | -0.08 | 0.004 | 0.204 | -0.05 | 0.081 | -0.048 | -0.042 | -0.04 | 0.052 | -0.06 | 0.002
5 | KLHL36 (UniProt Q8N4N3) | 0.046 | 0.04 | -0.032 | 0.039 | 0.017 | 0.031 | -0.078 | 0.032 | -0.009 | -0.074 | -0.045 | -0.006 | 0.021 | -0.075 | -0.02 | -0.013 | 0.014 | -0.129 | 0.022 | -0.052
6 | MACO1 (UniProt Q8N5G2) | -0.003 | -0.003 | -0.012 | 0.01 | 0.119 | -0.101 | -0.016 | -0.024 | -0.005 | 0.04 | 0.016 | 0.041 | 0.003 | -0.019 | 0.015 | -0.008 | 0.138 | -0.035 | -0.001 | -0.001
7 | MORC3 (UniProt Q14149) | -0.015 | -0.098 | 0.017 | 0.018 | -0.028 | 0.007 | 0.038 | -0.003 | 0.021 | -0.01 | 0.021 | -0.037 | -0.02 | 0.005 | -0.001 | -0.053 | 0.001 | 0.024 | -0.001 | 0.014
8 | MAPK1 (UniProt P28482) | 0.051 | 0.061 | 0.242 (active) | 0.091 | -0.007 | -0.062 | 0.031 | -0.038 | 0.043 | 0.014 | -0.018 | 0.005 | 0.065 | -0.004 | 0.004 | 0.036 | -0.01 | -0.013 | 0.004 | -0.061
9 | KLC1 isoform 6 (UniProt Q07866) | -0.015 | -0.038 | 0.02 | -0.003 | -0.018 | 0.002 | 0.002 | 0.002 | 0.014 | -0.009 | -0.011 | -0.001 | 0 | -0.009 | -0.031 | -0.073 | -0.004 | 0.026 | -0.008 | 0.005
10 | MACROD1 (UniProt Q9BQ69) | 0.12 | -0.104 | 0.012 | 0.039 | 0.015 | 0.029 | -0.074 | -0.037 | -0.001 | 0.033 | 0.011 | -0.013 | -0.066 | 0.084 | 0.04 | -0.017 | -0.03 | -0.012 | -0.102 | 0.052
11 | KIF15 (UniProt Q9NS87) | -0.002 | -0.058 | 0.006 | -0.011 | 0.006 | 0.01 | 0.121 | -0.013 | -0.014 | 0.003 | -0.02 | 0.006 | -0.017 | 0 | -0.002 | -0.017 | 0.008 | 0.006 | -0.025 | 0.033
12 | MLST8 (UniProt Q9BVC4) | 0.009 | -0.072 | -0.059 | -0.023 | -0.059 | -0.012 | 0.038 | -0.016 | -0.01 | -0.004 | -0.028 | -0.073 | 0.004 | -0.034 | -0.028 | -0.055 | 0.078 | 0.08 | -0.026 | 0.032
13 | LAMP1 (UniProt P11279) | -0.242 | 0.051 | -0.013 | -0.03 | 0.059 | 0.015 | -0.047 | 0.017 | 0.028 | 0.053 | -0.033 | -0.014 | -0.014 | -0.496 (active) | 0.005 | 0.241 (active) | -0.05 | -0.044 | -0.065 | 0.172
14 | MED17 (UniProt Q9NVC6) | -0.001 | -0.093 | 0.025 | -0.035 | -0.019 | 0.03 | -0.017 | -0.012 | 0.023 | -0.015 | 0.003 | 0.018 | -0.029 | -0.058 | -0.005 | -0.037 | -0.043 | 0.008 | -0.005 | 0.034
15 | LARS2 (UniProt Q15031) | 0.021 | -0.06 | -0.047 | 0.013 | -0.088 | 0.038 | -0.115 | 0.051 | 0.007 | 0.012 | -0.012 | -0.073 | -0.047 | 0.014 | -0.039 | -0.2 | 0.054 | 0.012 | -0.067 | 0.044
16 | KMT2A isoform 3 (UniProt Q03164) | -0.073 | 0.011 | -0.07 | -0.054 | -0.069 | -0.118 | -0.037 | -0.371 | 0.061 | -0.172 | -0.07 | -0.102 | -0.033 | 0.091 | 0.013 | 0.013 | 0.148 | 0.026 | -0.41 | 0.069
